Our source for the Potency and outcome values is PubChem BioAssay (Tox21).

SMILES strings stand for the structures. Where “and” joins values, the source holds several entries; their conditions need not be identical. Identical values can stand only once. Records with an inconclusive call do not appear. Where a structure was tested more than once in an assay, its records may differ in their call. Calls of active or inactive are those of the source. Unless noted, the call rests on the fitted dose curve; in most records, active means well fitted curve in the direction sought with a large enough effect in the repeat runs; inconclusive means weak or mixed curves; inactive means no such curve, though single readings can be large; an effect the other way counts as inactive or inconclusive.

Assay [1] can be described thus: qHTS assay to identify small molecule antagonists of the thyroid receptor (TR) signaling pathway - cell viability counter screen (AID 743064). Further: nearly all actives have a fitted effect of over 50% in size. In short, it runs like this:
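Compounds were tested on GH3.TRE-Luc cells in the presence of T3 at 1 nM final. Following 23.5 h at 37 °C, cell viability was quantified by CellTiter-Fluor.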
(qHTS replaces the single test concentration by a dilution series.)

Assay [2] in a line: qHTS assay to identify small molecule antagonists of the thyroid receptor (TR) signaling pathway (AID 743065). Further: series mostly up to about 70 µM; nearly all actives have a fitted effect of over 55% in size. In short, it runs like this: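 GH3.TRE-Luc rat pituitary cells (two TREs driving luciferase) were dosed with compound, then stimulated with 1 nM T3 (final) for 23.5 h at 37 C. ONE-Glo luminescence was the read-out, with CellTiter-Fluor fluorescence as the cytotoxicity counter-screen.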

For assay [3], the system named is thyroid hormone receptor (rat, GH3 cells). The assay can be described thus: qHTS assay to identify small molecule agonists of the thyroid receptor (TR) signaling pathway (AID 743066; calls by dose curve; further: potency means the concentration at half of the fitted maximal effect).
Assay [4] is described as follows: qHTS assay to identify small molecule antagonists of the estrogen receptor alpha (ER-alpha) signaling pathway - cell viability counter screen (AID 743074; calls by dose curve; further: nearly all actives have a fitted effect of over 45% in size).
Assay [5] can be described thus: qHTS assay to identify small molecule antagonists of the estrogen receptor alpha (ER-alpha) signaling pathway using the BG1 cell line - cell viability counter screen (AID 743081).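 Further: compound given together with 17beta-estradiol as the ER stimulus; series mostly up to about 70 µM; nearly all actives have a fitted effect of over 45% in size.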
For assay [6], the target named is Estrogen receptor (Homo sapiens) (UniProt P03372). The assay can be described thus: qHTS assay to identify small molecule antagonists of the estrogen receptor alpha (ER-alpha) signaling pathway (AID 743069; active means well fitted curve in the direction sought with a large enough effect in the signal ratio in the repeat runs, not every such curve was filed as active; the % refers to the signal ratio). The gist of the method:
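In this cell-based reporter format, GripTite HEK293 cells harbouring ER-alpha-UAS-bla were grown overnight with 2% charcoal-stripped FBS, dosed with DMSO-dissolved compounds, then challenged with 17beta-estradiol. After 18 hr at 37C, beta-lactamase activity was detected by FRET fluorescence.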

Assay [7] has the same target. The assay can be described thus: qHTS assay to identify small molecule agonists of the estrogen receptor alpha (ER-alpha) signaling pathway (AID 743075; calls by dose curve).
Assay [8] shares this target. The assay can be described thus: qHTS assay to identify small molecule agonists of the estrogen receptor alpha (ER-alpha) signaling pathway using the BG1 cell line (AID 743079). Further: nearly all actives have a fitted effect of over 20% in size. Further: potency means the concentration at half of the fitted maximal effect.
A short description of assay [9]: qHTS assay to identify small molecule antagonists of the estrogen receptor alpha (ER-alpha) signaling pathway using the BG1 cell line (AID 743080; calls by dose curve;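 further: BG1 cells stimulated with 17beta-estradiol alongside compound; series mostly up to about 70 µM; nearly all actives have a fitted effect of over 25% in size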). In short, it runs like this: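 Quantitative HTS on the Tox21 10K library: BG1 cells with endogenous ER-alpha and ERE-luciferase reporter, 17beta-estradiol stimulation, 21.5 h compound exposure, luminescence endpoint with parallel fluorescence cytotoxicity counter-read.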

For a further assay, the target named is Aromatase (Homo sapiens) (UniProt P11511). Kind of assay: qHTS assay to identify aromatase inhibitors (AID 743083). Further: series mostly up to about 70 µM; nearly all actives have a fitted effect of over 55% in size.
Sequence of Aromatase (Homo sapiens) (P11511 whole entry, looked up): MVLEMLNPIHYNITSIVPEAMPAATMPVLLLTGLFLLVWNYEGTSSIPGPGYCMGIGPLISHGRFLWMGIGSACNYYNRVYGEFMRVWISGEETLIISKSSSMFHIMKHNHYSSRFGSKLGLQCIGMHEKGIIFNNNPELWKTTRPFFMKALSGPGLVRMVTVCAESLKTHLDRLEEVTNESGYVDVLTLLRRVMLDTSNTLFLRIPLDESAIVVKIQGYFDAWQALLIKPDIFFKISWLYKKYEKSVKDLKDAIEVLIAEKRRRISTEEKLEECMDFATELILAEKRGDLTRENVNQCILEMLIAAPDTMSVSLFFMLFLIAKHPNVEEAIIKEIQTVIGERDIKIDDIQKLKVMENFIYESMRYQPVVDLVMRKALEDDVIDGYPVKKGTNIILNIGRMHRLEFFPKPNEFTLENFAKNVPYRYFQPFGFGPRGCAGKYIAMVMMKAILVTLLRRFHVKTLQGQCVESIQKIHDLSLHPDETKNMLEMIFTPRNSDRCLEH

Sequence of Estrogen receptor (Homo sapiens) (P03372 whole entry, looked up): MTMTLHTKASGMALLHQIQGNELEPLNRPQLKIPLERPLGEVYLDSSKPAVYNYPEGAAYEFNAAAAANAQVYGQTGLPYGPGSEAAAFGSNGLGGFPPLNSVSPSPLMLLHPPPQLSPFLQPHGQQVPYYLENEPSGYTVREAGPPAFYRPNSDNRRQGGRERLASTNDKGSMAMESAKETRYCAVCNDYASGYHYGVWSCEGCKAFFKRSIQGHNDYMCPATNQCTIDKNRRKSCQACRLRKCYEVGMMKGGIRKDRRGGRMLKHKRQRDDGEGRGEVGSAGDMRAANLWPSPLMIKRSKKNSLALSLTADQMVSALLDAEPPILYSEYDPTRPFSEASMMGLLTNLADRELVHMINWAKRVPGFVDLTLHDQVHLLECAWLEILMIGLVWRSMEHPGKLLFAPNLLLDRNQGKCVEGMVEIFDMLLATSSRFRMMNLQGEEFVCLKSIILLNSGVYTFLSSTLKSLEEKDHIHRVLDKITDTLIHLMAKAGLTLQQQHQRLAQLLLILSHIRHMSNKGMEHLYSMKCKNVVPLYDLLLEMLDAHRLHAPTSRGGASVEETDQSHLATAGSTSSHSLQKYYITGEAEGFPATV

As for `CSc1nnc(C(C)(C)C)c(=O)n1N`, the Potency entry in assay [1], in assay [2] and in assay [3] was “inactive” throughout. Moreover, the molecule was called inactive in [4] and in assay [5].
In the case of `CCCCC(CC)C(=O)Cl` (configuration not stated), the Potency result (in assay [1]; in assay [2]; in assay [3]; in assay [6]; in [8]; with Aromatase (Homo sapiens)) was “inactive” in each case. The call in [4], in assay [7], in [9] and in [5] was inactive.
Consider `CN(C)C(=O)Cl`, for which the Potency result (in assay [1]; in assay [2]; in [3]; in assay [6]; in assay [8]; with Aromatase (Homo sapiens)) was “inactive” throughout. Besides, the outcome in [4], in assay [7], in assay [9] and in [5] was inactive.
For the molecule `OCc1ccco1`, the Potency entry (in assay [1]; in assay [2]; in assay [3]; in [6]; in assay [8]; with Aromatase (Homo sapiens)) was “inactive” throughout. Moreover, the molecule was classed as inactive in [4], in [7], in assay [9] and in assay [5].
Regarding `O=C(O)COc1ccccc1`, the Potency entry (in [1]; in [2]; in [3]; in assay [6]; in [8]; with Aromatase (Homo sapiens)) was “inactive” throughout. The molecule was classed as inactive in [4], in assay [7], in assay [9] and in assay [5].
`CCOc1ccc(N)cc1`: the Potency result (in assay [1]; in assay [2]; in assay [3]; in assay [6]; in [8]; with Aromatase (Homo sapiens)) was “inactive” each time. Further, the outcome in assay [4], in assay [7], in assay [9] and in assay [5] was inactive.
With `Cc1cccc(N)c1C`, the Potency entry (in assay [1]; in [2]; in assay [3]; in assay [6]; in assay [8]; in the assay with Aromatase (Homo sapiens)) was “inactive” each time. Moreover, the outcome in [4], in [7], in [9] and in assay [5] was inactive.
As to `Cc1cc(O)ccc1Cl`, the Potency entry (in assay [1]; in assay [2]; in assay [6]; with Aromatase (Homo sapiens)) was “inactive” each time. Besides, the Potency result in assay [3] is “inactive and 27.3 µM (active)”; in assay [8], “inactive and 62.2 µM (active)”. Besides, the molecule was classed as inactive in assay [4], in assay [7], in assay [9] and in [5].
On to `CNCC(O)c1ccc(O)cc1` (configuration not stated), for which the Potency entry (in assay [1]; in assay [2]; in assay [3]; in assay [6]; in assay [8]; in the assay with Aromatase (Homo sapiens)) was “inactive” throughout. In addition, the call in assay [4], in [7], in assay [9] and in assay [5] was inactive.
For `Sc1ccccc1`, the Potency entry (in assay [1]; in assay [2]; in [3]; in assay [6]; in assay [8]; with Aromatase (Homo sapiens)) was “inactive” in each case. In addition, the call in [4], in [7], in assay [9] and in assay [5] was inactive.
For the molecule `COc1nc(NC(C)C)nc(NC(C)C)n1`, the Potency result (in assay [1]; in [2]; in assay [3]; in assay [6]; in assay [8]; with Aromatase (Homo sapiens)) was “inactive” each time. In addition, the outcome in assay [4], in [7], in assay [9] and in assay [5] was inactive.
`O=[N+]([O-])c1ccc(Cl)c(Cl)c1`: the Potency entry (in assay [1]; in assay [2]; in assay [3]; in assay [6]; in assay [8]; with Aromatase (Homo sapiens)) was “inactive” in each case. For the same molecule, the molecule was called inactive in [4], in assay [7], in [9] and in assay [5].
Consider `O=[N+]([O-])c1cc([As](=O)(O)O)ccc1O`, for which the Potency result (in assay [2]; in assay [3]; in [6]; in assay [8]; in the assay with Aromatase (Homo sapiens)) was “inactive” each time. The molecule was called inactive in [4], in assay [7], in assay [9] and in [5].
With `O=[N+]([O-])c1ccc(Cl)cc1`, the Potency entry (in assay [1]; in [2]; in assay [3]; with Aromatase (Homo sapiens)) was “inactive” throughout. The call in assay [4] and in [5] was inactive.
For the molecule `Nc1cc(Cl)cc(Cl)c1`, the Potency result (in [1]; in assay [2]; in assay [3]; with Aromatase (Homo sapiens)) was “inactive” each time. Moreover, the molecule was classed as inactive in [4] and in [5].
As for `O=C(O)c1cc(Oc2ccc(C(F)(F)F)cc2Cl)ccc1[N+](=O)[O-]`, the Potency result (in assay [1]; in [2]; in assay [3]; with Aromatase (Homo sapiens)) was “inactive” throughout. Further, the molecule was called inactive in assay [4] and in assay [5].
`O=S(=O)(O)OOS(=O)(=O)O`: the Potency result (in assay [1]; in assay [2]; in assay [3]; with Aromatase (Homo sapiens)) was “inactive” throughout. For the same molecule, the molecule was classed as inactive in [4] and in assay [5].
As to `CCOC(=O)CC(SP(=O)(OC)OC)C(=O)OCC` (configuration not stated), the Potency entry (in [1]; in assay [2]; in assay [3]; with Aromatase (Homo sapiens)) was “inactive” throughout. The outcome in assay [5] was inactive.
As for `O=C/C=C/c1ccccc1`, the Potency result (in assay [2]; in assay [3]; in [6]; with Aromatase (Homo sapiens)) was “inactive” in each case. Also, the outcome in [4], in assay [7], in assay [9] and in assay [5] was inactive. In addition, the Potency result in assay [8] is “inactive and 61.1 µM (active)”.
For the molecule `N#Cc1cccc(C#N)c1`, the Potency entry (in assay [1]; in [2]; in [3]; with Aromatase (Homo sapiens)) was “inactive” in each case. Further, the molecule was called inactive in assay [4] and in assay [5].
On to `CCNc1nc(Cl)nc(NC(C)C)n1`, for which the Potency result (in assay [2]; in assay [3]; in [6]; in assay [8]; with Aromatase (Homo sapiens)) was “inactive” in each case. Moreover, the result in [4], in assay [7], in assay [9] and in assay [5] was inactive.
